Activity calls are given as the source filed them. The rule behind the calls is not given here.
What follows are compounds tested against Serine/threonine-protein kinase pim-1 (Homo sapiens) (UniProt P11309) (assay: PIM1 kinase ligand binding by thermal shift, biophysical, human, melting temperature shift (AID 393)). Details: Thermal shift assay, stronger effect = higher value; at 10 µM, protein 2 µM, buffer 10 mM PIPES, pH 6.5, NaCl 150 mM unless noted.
Sequence of Serine/threonine-protein kinase pim-1 (Homo sapiens) (P11309 whole entry, looked up): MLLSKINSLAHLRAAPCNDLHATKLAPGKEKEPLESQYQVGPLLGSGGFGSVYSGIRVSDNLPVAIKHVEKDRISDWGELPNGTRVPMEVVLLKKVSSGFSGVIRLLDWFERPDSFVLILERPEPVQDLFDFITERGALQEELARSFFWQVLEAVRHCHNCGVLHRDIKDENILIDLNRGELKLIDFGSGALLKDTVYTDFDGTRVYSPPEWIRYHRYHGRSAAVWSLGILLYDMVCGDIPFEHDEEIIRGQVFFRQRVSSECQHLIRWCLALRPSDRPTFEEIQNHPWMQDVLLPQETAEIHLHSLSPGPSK

Tm shift, active:
Cn1cc(C2=C(c3c4n(c5ccccc35)CCC(CN)C4)C(=O)NC2=O)c2ccccc21 (stereo not given) 5.8 Celsius [at 10 µM, protein 2 µM, buffer 10 mM Na Citrate, pH 6.5, NaCl 150 mM]
O=C1Nc2ccc(I)cc2/C1=C/c1cc(Br)c(O)c(Br)c1 7.2 Celsius [at 10 µM, protein 2 µM, buffer 10 mM Na Citrate, pH 6.5, NaCl 150 mM]
CCC(CO)Nc1ccc2ncc(-c3ccc(F)c(Cl)c3)n2n1 (stereo not given) 9.05 Celsius
CCN(CC)CCNC(=O)c1c(C)[nH]c(/C=C2\C(=O)Nc3ccc(Cl)cc32)c1C 3.2 Celsius [at 10 µM, protein 2 µM, buffer 10 mM Na Citrate, pH 6.5, NaCl 150 mM]
O=C(O)c1cccc(-c2cnc3ccc(NC4CCOCC4)nn23)c1 9.27 Celsius
O=c1[nH]cnc2c1oc1ccc(Cl)cc12 3.41 Celsius
CC(=O)Nc1cccc(-c2cnc3ccc(N[C@H](CO)C(C)C)nn23)c1 4.84 Celsius
CC(C)[C@@H](CO)Nc1ccc2ncc(-c3cccc(Cl)c3)n2n1 6.86 Celsius
CC(O)(O)C1(O)C[C@@H]2O[C@@]1(C)n1c3ccccc3c3c4c(c5c6ccccc6n2c5c31)C(=O)NC4 (stereo not given in full) 4.3 Celsius [at 10 µM, protein 2 µM, buffer 10 mM Na Citrate, pH 6.5, NaCl 150 mM]
Oc1cccc(-c2cnc3ccc(NCC4CC4)nn23)c1 4.42 Celsius

Reference: PubChem BioAssay AID393 (SGCOxCompounds, 2006)
